# Assay outcomes: PubChem, National Center for Advancing Translational Sciences (NCATS)
# Only a selection was taken, and hits are over-represented in it overall.
# Marburg entry inh: qHTS for inhibitors of binding or entry into cells for Marburg Virus; Marburg virus pseudotyped entry inhibition, cell reporter; Potency, µM (series often up to 37.8 µM), for the others: at the top dose activity change, negative = inhibition, actives largely listed as inhibitors; 300,000 tested, 1.8% active; AID 540276, 2011; calls by dose curve; tested in HEK293 cells; also: potency is read from the fitted curve at half-maximal effect; % is scaled to controls: 0 for no effect and ±100 for the full control effect
# Lassa entry inh: qHTS for Inhibitors of binding or entry into cells for Lassa Virus; Lassa virus pseudotype entry inhibition, cell reporter; Potency, µM (doses to about 37.9 µM), for the others: at the highest dose activity change, negative = inhibition, actives largely listed as inhibitors; 300,000 tested, 1.2% active; AID 540256, 2011; calls by dose curve; tested in HEK293 cells; also: potency is read from the fitted curve at half-maximal effect; % is scaled to controls: 0 for no effect and ±100 for the full control effect; nearly all actives have a fitted effect of over 50% in size
# Vaccinia Venus: qHTS for Stage-Specific Inhibitors of Vaccinia Orthopoxvirus: Venus Reporter Primary qHTS; 330,000 tested, 0.46% active; Vaccinia virus Venus reporter expression, fluorescence; Potency, µM (titrated, usually from 36.5 µM), without a hit: at the highest dose activity change, negative = inhibition, most hits filed as inhibitors; calls by dose curve; tested in A549 cells; also: potency is read from the fitted curve at half-maximal effect; % is scaled to controls: 0 for no effect and ±100 for the full control effect; nearly all actives have a fitted effect of over 30% in size
# Vaccinia mCherry: qHTS for Stage-Specific Inhibitors of Vaccinia Orthopoxvirus: mCherry Reporter Primary qHTS. 310,000 tested, 0.63% active. Vaccinia virus mCherry reporter infection, fluorescence. Potency, µM (highest dose often 36.5 µM), without a hit: at the highest dose activity change, negative = inhibition, usual class: inhibitors; calls by dose curve; tested in A549 cells; also: potency is read from the fitted curve at half-maximal effect; % is scaled to controls: 0 for no effect and ±100 for the full control effect; nearly all actives have a fitted effect of over 35% in size
# Shiga inhibitor: A qHTS for Small Molecule Inhibitors of Shiga Toxin | Vero cells, Shiga toxin protein synthesis inhibition reporter | inhibition, % at 38.7 µM | 290,000 tested, 9.2% active | AID 2315, 2010; in the data active = inhibition mostly above about 28%, no sharp cut-off; inactive = mostly below about 43%; also: 0% is about no effect
# CHX counter: Cycloheximide Counterscreen for Small Molecule Inhibitors of Shiga Toxin. cell reporter, cycloheximide protein synthesis inhibition counterscreen. max response, %. 300,000 tested, 12% active. AID 2314, 2010; in the data active = max response mostly above about 13%, no sharp cut-off; inactive = mostly below about 14%; also: read at 38.3 µM for the half of the compounds with a filed dose; 0% is about no effect
# An asterisk follows results filed as active; i = inactive; ? = inconclusive; / = no result given; + = active, no number; [ ] = remark or other dose.
SMILES,Marburg entry inh,Lassa entry inh,Vaccinia Venus,Vaccinia mCherry,Shiga inhibitor,CHX counter
CCOCCCN(Cc1ccco1)C(=O)c1cc2c(s1)-c1c(C)cccc1OC2,-12%[46.1 µM],/,-22%,-12%,/,/
O=C(CCc1ccccc1)Nc1ccc2c(c1)OCCO2,?,-27%,-3%,/,67*,48*
CCCCC(=O)/C=C/n1c(=S)oc2ccccc21,18µM*,14%,-13%,-13%,44*,35*
CCc1ccc(C(=O)CC2(O)C(=O)N(CN3CCOCC3)c3ccccc32)cc1 (configuration not stated),?,4%,-3%,-8%,30,19*
[O-]/[N+](=C\c1cccc(Br)c1)c1ccccc1,15%[46.1 µM],1%,9%,?,82*,44*
CCc1ccc(-n2c(=O)c3c4c(sc3n(Cc3ccccc3C#N)c2=O)CCC4)cc1,-11%[46.1 µM],14%[46.1 µM],-4%,-17%,/,/
Cc1sc(NC(=O)c2ccc(F)cc2)c(CN2CCCCCC2)c1C,?,?,-2%,-14%,175*,43*
NC(=S)c1cn(C2OC(CO)C(O)C2O)c2ncnc(N)c12 (configuration not stated),/,/,/,/,-5,-2
O=C(c1ccc(COc2ccccc2Cl)o1)N1CCN(c2ccccc2)CC1,/,/,-9%,39%,-13,-3
O=C(N/N=C/c1cccc([N+](=O)[O-])c1)c1ccccc1-n1cccc1,?,0%,-4%,1%,28*,4
S=C1NC2(CCCC2)Nc2ccccc21,10%,-4%,-1%,-18%,103*,38*
O=C(Nc1ccc(N2CCCC2)cc1)c1ccc2ccccc2c1,-7%,0%,6%,-16%,+,49*
CCC(Oc1ccccc1)C(=O)Nc1ccc2oc(-c3ccc(OC)cc3)nc2c1 (configuration not stated),?,?,-11%,-5%,/,/
CN(/N=C/c1ccncc1)c1cnn(-c2ccc(F)c(Cl)c2)c(=O)c1Cl,-7%,0%,/,/,46*,27*
CC(=O)Nc1ccccc1,/,/,-15%,-1%,/,/
COc1ccc(CCNC(=O)C(=O)NCC2OCCN2S(=O)(=O)c2ccc3c(c2)OCCO3)cc1 (configuration not stated),?,?,-24%,-7%,11,34*
Cc1ccc(C(=O)Nc2ccc(N3CCN(C)CC3)cc2)cc1C,/,/,/,/,80*,32*
N#CCCSc1ncnc2c1oc1ccccc12,1%,4%,/,/,22,10
O=C(NCCc1ccc2c(c1)OCCO2)c1cccc(F)c1,-18%,2%,-22%,-19%,43*,51*
CC(=O)N(C)c1ccc(NC(=O)Cc2cccs2)cc1,9%,13%,-12%,-10%,/,18*
CC(=O)N1N=C(c2ccc(Cl)cc2)CC1c1ccc([N+](=O)[O-])cc1 (configuration not stated),-31%[46.1 µM],3%[46.1 µM],-14%,-2%,29,1
CCOC(=O)CCS(=O)(=O)c1nc(-c2ccccc2)cc(C(F)(F)F)n1,6.3µM*,13µM*,?,11µM*,-14,-6
COc1ccc(CC(=O)Nc2ccc(/C(C)=N/NC(=O)c3ccc(OC)cc3OC)cc2)cc1,-3%[46.1 µM],11%[46.1 µM],-15%,-8%,50*,28*
Cc1cc(/C=C(/C#N)c2nc3ccccc3[nH]2)c(C)n1-c1cccc([N+](=O)[O-])c1,?,10µM*,?,/,37*,32*
CN1CCN(Cc2ccc(OCc3ccccc3)cc2)CC1,?,?,/,/,94*,27*
SMILES,Marburg entry inh,Lassa entry inh,Vaccinia Venus,Vaccinia mCherry,Shiga inhibitor,CHX counter
Clc1ccc2nc(N3CCCCC3)[nH]c2c1,-22%,-26%,/,/,80*,37*
O=C(/C=C/c1ccccc1)c1ccc2c3c(cccc13)CC2,?,?,?,?,74*,30*
Cc1cc(C(=O)Nc2cccc(C)c2C)n(-c2ccccc2)n1,15%[46.1 µM],?,-20%,-25%,51*,24*
Cc1cc(C)n(-c2nc(-c3ccccc3)cs2)n1,5%[46.1 µM],26%,-1%,-8%,112*,35
CC(=O)c1cc(-c2ccc(F)cc2)n(CC(=O)NC(C)c2ccccc2)c1C (configuration not stated),/,-13%[46.1 µM],-6%,-6%,/,/
COc1ccccc1N1CCN(C(=O)c2cc(C(C)(C)C)oc2C)CC1,10µM*,-29%[46.1 µM],-14%,-31%,-11,12
COC(=O)c1ccc(COc2ccccc2/C=N/NS(=O)(=O)c2ccc(C)cc2)cc1,?,-31%[14.3 µM],?,-27%,-10,-2
Cc1ccsc1C(=O)NNC(=S)NC1CCCCC1,/,/,/,/,37*,38*
CN(CCc1ccccn1)C(=O)Nc1ccc(C(C)(C)C)cc1,20%,2%,-27%,-9%,26,20*
C#CCN1C(=O)[C@@]2(CC(C)=CC[C@@H](C)O2)c2ccccc21,16%[14.2 µM],/,/,/,/,/
COC(=O)C[C@@H]1C[C@@H]2c3cc(NS(=O)(=O)c4ccc(F)cc4)ccc3O[C@@H]2[C@@H](CO)O1,/,/,-4%,i,/,/
CN(C(=O)COc1ccc(Cl)cc1Cl)C1(C)CCS(=O)(=O)C1 (configuration not stated),?,6%,-18%,i,/,/
Cc1ccc(C(=O)NCC(=O)N2CCN(c3ccccc3)CC2)cc1,/,/,/,/,-14,-2
COCC(=O)N(C)C[C@H]1Oc2ncc(C#C[C@H](C)O)cc2C(=O)N([C@@H](C)CO)C[C@H]1C,/,/,-23%,-17%,/,/
O=C(COc1ccc(Cl)cc1Cl)Nc1ccc(Cl)cn1,?,?,-5%,i,92*,30*
Fc1ccc(CNc2cnccn2)cc1,6%,13%,/,/,-3,-2
Cc1c(O)ccc(/C(Cc2ccc3ccccc3n2)=N\O)c1O,-2%,?,/,/,121,16
Cc1ccc(-c2cc(Cc3ccccc3)c(=O)[nH]n2)cc1,1%,2.5µM*,-26%,?,34,11
Cc1ccc2[nH]c3c(c2c1)CCCC3=O,-18%[46.1 µM],14%,-25%,-7%,22,17*
N#Cc1cnc(Oc2ccc(Cl)cc2)nc1N,/,/,/,/,27,19*
CCN(CC)CCNC(=O)c1ccc(-n2c(C)cc3c2CCCC3=O)cc1,?,-26%[46.1 µM],-19%,i,-9,-2
CN1C(=O)[C@]2(c3ccccc31)[C@H]1CCCC=C1C(C#N)=C(N)C2(C#N)C#N,-6%,/,/,/,/,/
